Experimental data taken from PubChem BioAssay (NCI).
This is part of a sample that, as a whole, favours compounds with a hit. Of some 83,000 tested, about 20% had one in any assay.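 Results are percent growth after 48 hours of single-concentration exposure. 100 means growth as in untreated cells, lower positive values show inhibition; negative values down to -100 show cell death.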 Unmarked numbers belong to inactive results. Activity calls are given as the source filed them. How the source made its calls: active means growth percent below 10; inactive means the rest.

These molecules were tested on SK-MEL-2 melanoma (assay: NCI-60 one-dose screen, 48 h (100 = growth as untreated, 0 = no growth, -100 = all killed)). Conditions: 10 µM unless noted.

Row | SMILES | growth
1 | COc1cc2oc(-c3cccc(NC(=O)c4cccc(Br)c4)c3)cc(=O)c2c(OC)c1OC | 54%
2 | O=C(Nc1nc2ccc(F)cc2s1)c1cccnc1Nc1ccc(Cl)cc1 | 54.4%
3 | Nc1c(C(=O)Nc2ccncc2)sc2nc3c(cc12)CCCCCC3 | 94.2%
4 | CC1(C)c2[nH]c3ccccc3c2C[C@]2(C)[C@H]3CC=C4[C@@H]5C[C@@](C)(C(N)=O)CC[C@]5(C)CC[C@@]4(C)[C@]3(C)CC[C@@H]12 | 80.3%

The molecules below were run on EKVX NSCLC in the same assay as above. Conditions: 10 µM unless noted.

Row | SMILES | growth
5 | COc1cc(CNS(=O)(=O)c2ccc(C)cc2)ccc1OCc1cn(-c2ccc(Br)cc2)nn1 | 93.1%
6 | Cc1ccc(Cl)cc1Nc1nc(C(F)(F)F)ccc1C(=O)N/N=C/c1cccnc1 | 12.7%
7 | COc1cc2c(c(OC)c1OC)-c1ccc(OC)c(=O)cc1[C@@H](NC(=O)CCl)CC2 | 74.3%
8 | Fc1ccc(Nc2nc3nonc3nc2Nc2ccc(I)cc2)cc1 | 3.92% (active)
9 | CO[C@H]1/C=C(/C)CCC[C@H](C)[C@H](O)[C@@H](C)C(=O)C(C)(C)[C@@H](O)CC(=O)O[C@@H]1/C(C)=C/c1csc(C)n1 | 34%
10 | COCCn1c(-c2csc(-c3cn(C)c4ccc(OC)cc34)n2)cc2cccnc21 | 58.5%
11 | CCNc1nc(-c2ccc(Cl)c(OC)c2)c(-c2ccnc(NCCCNS(=O)(=O)c3ccc(Cl)cc3)n2)s1 | 75.4%
12 | O=C1COCCN1c1ccc(Nc2nc(Cl)nc(OCc3cn(Cc4ccccc4)nn3)n2)cc1 | 99.5%
13 | N#Cc1c(-c2ccc(Cl)cc2)nc(SCC(=O)NC2=NN=C(c3ccccc3)CS2)[nH]c1=O | 86.2%
14 | Cc1cc2c(O)c(-c3cccc(Cl)c3)c3sc(=O)oc3c2cc1C | 93.9%
15 | CC1=C(CCC(C)N(C)Cc2ccc(OCCCN3CCCC3)cc2)C(C)(C)CCC1 (centres undefined) | 47.4%
16 | N#Cc1cccc(-c2c(-c3ccc4ccccc4c3)oc3ccccc3c2=O)c1 | 52.7%
17 | Cc1nc2sc(C(=O)Nc3ccccc3)c(N)c2cc1C(=O)c1ccccc1 | 35.2%
18 | O=C(O)CNC1=C(Cl)C(=O)c2ccccc2C1=O | 98.6%
19 | CCCCCC(=O)OCC(=O)O[C@@H]1C[C@]2(C(C)C)O[C@@]1(C)[C@@H]1CC[C@@H](C)[C@H]1[C@@H]2OC(=O)/C=C/c1ccccc1 | 73.8%
20 | CN1C(=O)/C(=C/c2ccc(C(=O)Nc3ncc(Cc4ccc(Cl)cc4)s3)cc2)SC1=S | 52.6%
21 | C#CCOc1ccc2ncnc(Nc3cccc(NC(=O)C=C)c3)c2c1 | 51.6%
22 | CN(CCOc1ccc(C#N)cc1)CCOc1ccc(C#N)cc1 | 80.3%
23 | CCOC(=O)c1c(NC(=O)c2ccc(C(C)C)cc2)sc2c(CN(C)C)c(O)ccc12 | 97.1%
24 | COC(=O)c1c2c(c[n+]([O-])c1C)C(=O)C(NCc1ccccc1)=CC2=O | -45.1% (active)

Row | SMILES | growth
25 | Nc1ncnc2c1N=C(c1ccc3c(c1)OCO3)CC(c1ccc([N+](=O)[O-])cc1)N2 (centres undefined) | 87.4%
26 | N#C/C(=C/c1ccc([N+](=O)[O-])cc1)n1nnc2cc(F)c(F)cc21 | 103%
27 | CCN1CCN(c2cc(C(=O)Nc3nc(-c4cc(OC)c(OC)c(OC)c4)cs3)cc(C(F)(F)F)c2)CC1 | 64.9%
28 | CN1CCN(c2ccc(C(=O)Nc3cccc(C#Cc4cccc5[nH]nc(N)c45)c3)cc2C(F)(F)F)CC1 | 17.1%
29 | CN1CCN(c2ccc(NC(=O)c3cncnc3Nc3ccc(OCc4ccccn4)c(Cl)c3)cc2)CC1 | 85.6%
30 | c1ccc(CNc2c3ccccc3nc3ccccc23)cc1 | 48.1%
31 | C/C(=N\NC(=O)c1ccccc1O)c1cccc(/C(C)=N/NC(=O)c2ccccc2O)n1 | 30%
32 | N#Cc1c(NC(=O)c2ccccc2)sc2c1CCC(=O)C2 | 21.7%
33 | CCO/C=N/C1=C(C#N)C(c2ccc(OC)cc2)c2sc3c(F)cccc3c2O1 (centres undefined) | 49.4%
34 | O=C(CI)NC1Oc2ccccc2-c2oc(=O)c(-c3ccccc3)cc21 (centres undefined) | 70.4%
35 | Brc1ccc2[nH]cc(-c3nonc3-c3c[nH]c4ccccc34)c2c1 | 28.4%
36 | Fc1ccc2[nH]cc(-c3nonc3-c3c[nH]c4ccc(Br)cc34)c2c1 | 19.3%
37 | N#CC1C=CN(CC(N)=O)c2ccc3cccnc3c21 (centres undefined) | 97.9%
38 | CCOC(=O)CSc1ncnc2c1c(-c1ccccc1)c(-c1ccccc1)n2-c1ccc(C)cc1 | 43.9%
39 | O=C(Cn1c2c(c3ccccc31)CCCC2)Nc1ccc(-c2nc3ccccc3s2)cc1 | 108%
40 | CC(C)=CCC[C@](C)(O)[C@H]1CC[C@]2(C)[C@@H]1CC[C@@H]1[C@@]3(C)Cc4nccnc4C(C)(C)[C@@H]3CC[C@]12C | 70.6%
41 | COc1cc2oc(-c3cccc(NC(=O)c4cccc(Br)c4)c3)cc(=O)c2c(OC)c1OC | 61.3%
42 | O=C(Nc1nc2ccc(F)cc2s1)c1cccnc1Nc1ccc(Cl)cc1 | 9.81% (active)
43 | Nc1c(C(=O)Nc2ccncc2)sc2nc3c(cc12)CCCCCC3 | 89.2%
44 | CC1(C)c2[nH]c3ccccc3c2C[C@]2(C)[C@H]3CC=C4[C@@H]5C[C@@](C)(C(N)=O)CC[C@]5(C)CC[C@@]4(C)[C@]3(C)CC[C@@H]12 | 31.9%
